# Test results from PubChem BioAssay (NCATS).
# Records with an inconclusive call do not appear. Unmarked numbers belong to inactive results. Activity calls are given as the source filed them. The call rests on the fitted dose curve; in most records, active means well fitted cell-killing curve with a large enough effect; inconclusive means small, poorly fitted or top-dose-only effect; inactive means flat fitted curve, though single readings scatter.
# Assay: Cell Viability - LYMP2-021 (AID 974);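 further: compound exposure lasts 24 hours at 37 °C; nearly all actives have a fitted effect of over 55% in size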
# Details: LYMP2-021 lymphoblastoid cells viability; series mostly up to 92.2 µM; activity change, negative = cytotoxicity: at the top concentration
# Description: NIH Chemical Genomics Center [NCGC]
# NIH Molecular Libraries Screening Centers Network [MLSCN]
# National Institutes of Environmental Health Sciences [NIEHS]
# National Toxicology Program [NTP]
# We have developed a 1536-well cell-based assay for quantitative high throughput screening (qHTS) against a number of cell lines to determine in vitro cytotoxicity of small molecules. This particular assay uses a human lymphoblastoid cell line (LYMP2-021) purchased from Coriell Institute for Medical Research.
# NCGC Assay Protocol Summary:
# The CellTiter-Glo luminescent cell viability assay (Promega) is a homogeneous method to measure the number of viable cells in culture. The end point readout of this assay is based on quantitation of intracellular ATP, an indicator of metabolic activity, using the luciferase reaction. Luciferase catalyzes the oxidation of beetle Luciferin to oxyluciferin and light in the presence of ATP. The luminescent signal is proportional to amount of ATP present.
# Using the CellTiter-Glo luminescent cell viability assay, the amount of cellular ATP was measured in the lymphoblastoid cell line with complete culture medium following compound treatment for 24 hours. The assay was performed in opaque white Kalypsys 1536-well plates. In the screen, tetraoctylammonium bromide was used as positive control. Library compounds were measured for their ability to cause acute toxicity in the cell line, as reflected by a decrease in intracellular ATP levels, in a concentration-dependent manner. […] AC50 values were determined from concentration-response data modeled with the standard Hill equation.
# qHTS protocol for CellTiter Glo lymphoblastoid cellular assay
# [Step] [Parameter] [Value] [Description]
# 1. Reagent; 5 uL; 2500 lymphoblastoid cells/well
# 2. Time; 5 hr; 37 C incubation
# 4. Controls; 23 nL; Tetraoctylammonium bromide 6.4pM to 92 uM
# 5. Time; 24 hr; 37 C incubation
# 6. Reagent; 5 uL; CellTiter Glo reagent
# 7. Time; 30 min; Room Temperature
# 8. Detection; Luminescence; Viewlux plate reader
# Keywords: cell viability, cytotoxicity, lymphoblastoid cell line, luminescence, NTPHTS, NTPHTS_NCGC, NIEHS, DSSTox, MLSMR, MLSCN, NIH Roadmap, qHTS, NCGC
# On the % scale 0 is the no-effect control and ±100 the full control effect; potency means the concentration at half of the fitted maximal effect.
Structure (SMILES),"activity change, negative = cytotoxicity",Potency
CCOC(C)OCC,-1.04%,
Nc1ncnc2c1ncn2[C@H]1CC[C@@H](CO)O1,7.3%,
OB(O)O,4.11%,
OCC(O)CO,,inactive
c1ccc2ccccc2c1,0.449%,
O=c1n(CC2CO2)c(=O)n(CC2CO2)c(=O)n1CC1CO1 (centres undefined),,31.6 µM (active)
CO,-2.08%,
OC[C@H]1O[C@@H]2O[C@H]3[C@H](O)[C@@H](O)[C@@H](O[C@H]4[C@H](O)[C@@H](O)[C@@H](O[C@H]5[C@H](O)[C@@H](O)[C@@H](O[C@H]6[C@H](O)[C@@H](O)[C@@H](O[C@H]7[C@H](O)[C@@H](O)[C@@H](O[C@H]1[C@H](O)[C@H]2O)O[C@@H]7CO)O[C@@H]6CO)O[C@@H]5CO)O[C@@H]4CO)O[C@@H]3CO,-1.01%,
CCCCC,0.908%,
CC1=CC(=O)NS(=O)(=O)O1,-4.3%,
Cc1ncc[nH]1,-3.4%,
[O-][N+](=Nc1ccccc1)c1ccccc1,-0.353%,
OCl,-1.65%,
CCCCO,,inactive
Nc1nccs1,-6.22%,
CC/C=C\C/C=C\C/C=C\CCCCCCCC(=O)O,,50.1 µM (active)
CO/N=C(/C(=O)N[C@@H]1C(=O)N2C(C(=O)O)=C(COC(N)=O)CS[C@H]12)c1ccco1,-1.9%,

Structure (SMILES),"activity change, negative = cytotoxicity",Potency
Nc1ccc(N=Nc2ccccc2)c(N)n1,-29.1%,
O=P(O)(O)O,3%,
CC1=CCC2CC1C2(C)C (centres undefined),-1.47%,
Oc1ccc(/C=C/c2cc(O)cc(O)c2)cc1,-24.8%,
OCc1ccccc1,-4.59%,
C[C@H](CCC(=O)O)[C@H]1CC[C@H]2[C@@H]3CC[C@@H]4C[C@H](O)CC[C@]4(C)[C@H]3C[C@H](O)[C@]12C,-1.38%,
NCCN,-0.892%,
C[C@H](CCC(=O)O)[C@H]1CC[C@H]2[C@@H]3[C@H](O)C[C@@H]4C[C@H](O)CC[C@]4(C)[C@H]3C[C@H](O)[C@]12C,-2.52%,
COC(=O)c1ccccc1O,-2.36%,
C=C1C(CCl)(CCl)C2(Cl)C(Cl)C(Cl)C1(Cl)C2(Cl)Cl (centres undefined),,50.1 µM (active)
CC(C)O,1.22%,
NC(N)=O,2.47%,
CC[C@H]1OC(=O)[C@H](C)[C@@H](O[C@H]2C[C@@](C)(OC)[C@@H](O)[C@H](C)O2)[C@H](C)[C@@H](O[C@@H]2O[C@H](C)C[C@H](N(C)C)[C@H]2O)[C@](C)(O)C[C@@H](C)CN(C)[C@H](C)[C@@H](O)[C@]1(C)O,-16.5%,
C/C=C/C=C/C(=O)O,0.843%,
CC(C)(C)CC(C)(C)c1ccc(OCCO)cc1,-17.3%,
ClC(Cl)Cl,1.97%,
Cc1ccc(S(=O)(=O)O)cc1C,1.9%,
